Results as given in article PMC7819943, “Rice protein-binding microarrays: a tool to detect cis-acting elements near promoter regions in rice”.
Whole data set: some 39,000 sequences, median “fluorescence intensity (a.u.)” near 4,300, cut for the highest 2% near 39,000. What follows is part of a selection rich in the highest values, with near analogues and random picks from the rest.

The sequences below were run against T1, OsSMF1 (Oryza sativa, UniProt Q6ZLB0 1-436) (assay: protein-binding microarray (RPBM); PBS, 2% BSA, 51.3 ng/ul salmon testes DNA, 50 uM zinc acetate, 200 nM TF, 25 C, 1 h; high values mean tight binding). Settings: protein: recombinant; tags: N-terminal polyhistidine and DsRed monomer fusion (pET32a); chain copies: 2; label: CyDye5-dUTP incorporated in the synthesized complementary strand; 3' TTTTT single-stranded linker to array surface; dsDNA, one strand shown.
T1 sequence: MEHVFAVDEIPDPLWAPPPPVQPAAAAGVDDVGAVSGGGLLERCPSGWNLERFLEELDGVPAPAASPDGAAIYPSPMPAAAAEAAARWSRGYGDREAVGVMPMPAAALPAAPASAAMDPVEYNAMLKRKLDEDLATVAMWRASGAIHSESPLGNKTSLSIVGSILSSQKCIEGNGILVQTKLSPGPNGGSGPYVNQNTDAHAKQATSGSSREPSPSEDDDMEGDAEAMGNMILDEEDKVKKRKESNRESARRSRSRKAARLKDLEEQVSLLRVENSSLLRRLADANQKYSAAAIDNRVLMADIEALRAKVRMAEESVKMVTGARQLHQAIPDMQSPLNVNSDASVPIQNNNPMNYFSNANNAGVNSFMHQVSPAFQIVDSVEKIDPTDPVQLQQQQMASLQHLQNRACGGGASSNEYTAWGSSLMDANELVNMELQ
In short: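 Binding signal is reported as fluorescence intensity per feature (arbitrary units) from an Axon 4000B scanner. Incubation used 200 nM of each Ni–NTA-purified, N-terminally polyhistidine- and DsRed-fused transcription factor from E. coli BL21-CodonPlus on a double-stranded custom Agilent array for 1 h at 25 °C, with 50 µM zinc acetate in the buffer, followed by washing.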

| Sequence | binding signal |
| --- | --- |
| ATAGCCCGTCCTCTTCATGGACCACGGTGTACAGCTTGCTCGGAGTCACCTAGTGCAG | 3980 fluorescence intensity (a.u.) |
| CACCAGCACATAAACACAAACCCACAGAAGACATTGCATTCGGAGTCACCTAGTGCAG | 5420 fluorescence intensity (a.u.) |
| CTCCAGGAGGGGTGGAGTTGGAGCTGGAGCTGTGACAAACCGGAGTCACCTAGTGCAG | 12800 fluorescence intensity (a.u.) |
| ACCCGCGCGCCGGCCGCGTCATCGACGACATCGTGCGTACCGGAGTCACCTAGTGCAG | 3920 fluorescence intensity (a.u.) |
| TATGACATCGGCTCAAAGATAAATGATATGTCATCGGCATCGGAGTCACCTAGTGCAG | 3540 fluorescence intensity (a.u.) |
| AATGACAGGACAACGAGGACACCGTGGATATTAAAGACCCCGGAGTCACCTAGTGCAG | 4140 fluorescence intensity (a.u.) |
| AAGCTAGCGGTCACCCAGTCAGCTCACCCCGAGACGCACCCGGAGTCACCTAGTGCAG | 4400 fluorescence intensity (a.u.) |
| TCACACCCCATCTATGTTGTCGCTCCACATAGGCTAGGCCCGGAGTCACCTAGTGCAG | 3260 fluorescence intensity (a.u.) |
| AAGGTAGGTTGTAGAACTGATGATCTGTCAATGGTGAAATCGGAGTCACCTAGTGCAG | 4940 fluorescence intensity (a.u.) |
| GACTTGCGGCCACGGAGTCAGGGCCGTGCACGTGGAGGTACGGAGTCACCTAGTGCAG | 4910 fluorescence intensity (a.u.) |
| TACAACTACGGCCCTCCGCAGCCACAGGCGCCGCCGCCGCCGGAGTCACCTAGTGCAG | 3340 fluorescence intensity (a.u.) |
| CAAAAGGGAATGCTTTAGGCAGATCATGGAGATAAAGACTCGGAGTCACCTAGTGCAG | 39000 fluorescence intensity (a.u.) |
| CAATAAACCGGTGGTTGGACCGGTCCAACCAATAAACCAGCGGAGTCACCTAGTGCAG | 43900 fluorescence intensity (a.u.) |
| CAGATCGGCAGACCAGACCACGTGTACACCCAACACGAGGCGGAGTCACCTAGTGCAG | 8390 fluorescence intensity (a.u.) |
| CGGCCGCGTCAGGGAGGACGCCGCGCGGCACTACTTCCGGCGGAGTCACCTAGTGCAG | 3870 fluorescence intensity (a.u.) |
| AGGAGGGTGGAGCTGTGCCAAACAGACCCTAAGTGTTTTCCGGAGTCACCTAGTGCAG | 62100 fluorescence intensity (a.u.) |
| CTGCGCGTAGAAGTGACGCAAGAAGGCAGCGGGCCCACTACGGAGTCACCTAGTGCAG | 3230 fluorescence intensity (a.u.) |
| TGAACATGCCCATTGTTACTCATTCCTAATACTATAGGAACGGAGTCACCTAGTGCAG | 42200 fluorescence intensity (a.u.) |
| CTCATCTCAAGCTTTTCTCTCTCTCTCTCTCTTTGCACTACGGAGTCACCTAGTGCAG | 4680 fluorescence intensity (a.u.) |
| CAGCCGGGCCCACGTGTCAGTGAGTGCGTGACGCGTCAGCCGGAGTCACCTAGTGCAG | 15200 fluorescence intensity (a.u.) |
| GTCCTCATCCTAGGTAAAATAACCACGTCATCTCACAGGTCGGAGTCACCTAGTGCAG | 20700 fluorescence intensity (a.u.) |
| GTGTAAAAGTTTTGACGTGTCACATCGGATATACGGACACCGGAGTCACCTAGTGCAG | 15300 fluorescence intensity (a.u.) |
| GGCCCCACATGTCATCTCCTCCCTTTCTTCTTCCTCCCCTCGGAGTCACCTAGTGCAG | 4040 fluorescence intensity (a.u.) |
| CGACGCCGCCGAGATCGCCGTCACCCGAATCCTGCGACGCCGGAGTCACCTAGTGCAG | 3580 fluorescence intensity (a.u.) |
| TTGGAAGTTTATGTGTGTAGAAAAGTTTTGATGTAATGAACGGAGTCACCTAGTGCAG | 44400 fluorescence intensity (a.u.) |
| TAGAGCGCCACATGACATCTTAGAAGCGTTTGTAGGAGTACGGAGTCACCTAGTGCAG | 30400 fluorescence intensity (a.u.) |
| AATTGCCACGTAAGCGCCATGTCAGTGCCACGTCAAATTACGGAGTCACCTAGTGCAG | 33800 fluorescence intensity (a.u.) |

| Sequence | binding signal |
| --- | --- |
| TCCAAATAGCACGTACGCATGCATGCGTCCATGCCATCTCCGGAGTCACCTAGTGCAG | 3270 fluorescence intensity (a.u.) |
| CAAAAGCCTCGCCGCGCACCACCACCCAGCTCTCTCCACTCGGAGTCACCTAGTGCAG | 3640 fluorescence intensity (a.u.) |
| TTATCTCCAATTTAAGCAACCAGAGGAATATATATGCTTGCGGAGTCACCTAGTGCAG | 53500 fluorescence intensity (a.u.) |
| TTCGCTAACGCCGCGCGTCACGTAGACACGTACTACTAGCCGGAGTCACCTAGTGCAG | 49600 fluorescence intensity (a.u.) |
| TGGGGCCGTGAGGCCACGTGCCCGGCATGCCACGGTGGAGCGGAGTCACCTAGTGCAG | 10000 fluorescence intensity (a.u.) |
| TTGGGGAAAAGTTTTGAGTTTGATTGTCACATCGGATATACGGAGTCACCTAGTGCAG | 53000 fluorescence intensity (a.u.) |
| TTTCTTTTCTTCTTTCCTTCTCCCCACGGAGGTGTACGTACGGAGTCACCTAGTGCAG | 3440 fluorescence intensity (a.u.) |
| GCCGGCGACGCTGCCGCCGTCACCACTACCGCTGCCGCGGCGGAGTCACCTAGTGCAG | 4140 fluorescence intensity (a.u.) |
| GTCTTTCTTCAATTGTTATTATTGTCATAAATCAGGAGAACGGAGTCACCTAGTGCAG | 22600 fluorescence intensity (a.u.) |
| GAGTTTAATTAATTAATTTCTTAAAATTGATGTCATCACACGGAGTCACCTAGTGCAG | 3140 fluorescence intensity (a.u.) |
| TGTGTGCGTGTGTTGTGACTTATGATGTGTTTCTTAAGAACGGAGTCACCTAGTGCAG | 4170 fluorescence intensity (a.u.) |
| GCGCTGCCACGAGTGCCCGCGTCATCCCGTCCCCTCGCACCGGAGTCACCTAGTGCAG | 6120 fluorescence intensity (a.u.) |
| TTTCGCAATTATATTGATGCAGAAATCAGCAGCTCACAATCGGAGTCACCTAGTGCAG | 20700 fluorescence intensity (a.u.) |
| TCCATGGCGCCACACGTCACCACCTTCTCACACCCTCGTCCGGAGTCACCTAGTGCAG | 18400 fluorescence intensity (a.u.) |
| ATGCATGGTATGTCACGTTGTGACTTGCCTACACTAAAGCCGGAGTCACCTAGTGCAG | 4520 fluorescence intensity (a.u.) |
| GAGAGAGAGAGGAGATAATAAAATACTCGATATTGAATTGCGGAGTCACCTAGTGCAG | 42500 fluorescence intensity (a.u.) |
| TCCGAACATCCGCGTGTCTGCTTCTGCGCCAGCCCGAGCCCGGAGTCACCTAGTGCAG | 44300 fluorescence intensity (a.u.) |
| CTAAACAAAGGATGAGGCTATGAGCACCCACCAACCATACCGGAGTCACCTAGTGCAG | 34200 fluorescence intensity (a.u.) |
| GAGGACATGCATGTGCAAGGGGAGCAGGTGGGGTAAAATGCGGAGTCACCTAGTGCAG | 45500 fluorescence intensity (a.u.) |
| CTTCAGTCCCGGTTGGTAAGGCTCAGCCGGCCACGTGGCTCGGAGTCACCTAGTGCAG | 17200 fluorescence intensity (a.u.) |
| GGTTCCATGCCTCGCCGTTTATCTATCTAATTTACTAGCACGGAGTCACCTAGTGCAG | 3170 fluorescence intensity (a.u.) |
| TTCTCCCTCTACTATTGCTGACGCCACCAACGCCCATGTGCGGAGTCACCTAGTGCAG | 13500 fluorescence intensity (a.u.) |
| AAATAGCCAAGCCATATCATCTCATCCATATCATAATCGGCGGAGTCACCTAGTGCAG | 3200 fluorescence intensity (a.u.) |
| CAAGACGGATTTATTAAGCCTAATTAATCTATCATTAGCGCGGAGTCACCTAGTGCAG | 4110 fluorescence intensity (a.u.) |
| CACCACCACCACGACGCCAACGTCAACGGCGAGGACCAAGCGGAGTCACCTAGTGCAG | 3270 fluorescence intensity (a.u.) |
| AAGCTAGTCACACATCACCATCACACACACCAAGCCACACCGGAGTCACCTAGTGCAG | 4460 fluorescence intensity (a.u.) |
| TACTTAAGTGCCAAGTGTCAAAGTGTGTGTGGTTTTCTGCCGGAGTCACCTAGTGCAG | 4130 fluorescence intensity (a.u.) |
